Source: PubChem BioAssay (Tox21)
Several values for one entry are separate records, joined by “and”; a condition that tells them apart may be missing. Equal values may be shown once. Records with an inconclusive call do not appear. More than one record can exist for a structure, and the calls need not agree. Activity calls are given as the source filed them. Unless noted, calls come from the whole dose curve; as a rule, active = well fitted curve in the direction sought with a large enough effect in the repeat runs; inconclusive = weak or mixed curves; inactive = no such curve, though single readings can be large; an effect the other way counts as inactive or inconclusive.

Legend:
[1] = qHTS assay to identify small molecule antagonists of the sonic hedgehog signaling (Shh) pathway (AID 1259369; calls by dose curve; note: nearly all actives have a fitted effect of over 45% in size; note: potency is the fitted concentration of half-maximal effect)
Method in brief: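 For antagonist detection, the reporter line received test compounds together with conditioned medium, incubated 24hr at 37 C, 5% CO2, then luminescence was recorded following 30min room-temperature luciferase reagent incubation.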

[2] = target: Estrogen receptor beta (Homo sapiens) (UniProt Q92731); test: qHTS assay to identify small molecule agonists of the estrogen receptor beta (ER-beta) signaling pathway (AID 1259377; active = well fitted activation curve with a large enough effect in the signal ratio in the repeat runs, not every such curve was filed as active; the % refers to the signal ratio)
Method in brief: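 ER-beta-UAS-bla HEK293T cells in medium with 2% charcoal-stripped FBS were exposed to compounds for 16 h at 37C. Beta-lactamase reporter activity was read as fluorescence after 2 h with LiveBLAzer B/G FRET substrate at room temperature.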

[3] = target: Estrogen receptor beta (Homo sapiens) (UniProt Q92731); test: qHTS assay to identify small molecule antagonists of the estrogen receptor beta (ER-beta) signaling pathway (AID 1259378; active = well fitted inhibition curve with a large enough effect in the signal ratio in the repeat runs, not every such curve was filed as active; the % refers to the signal ratio)
Method in brief: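 ER-beta-UAS-bla HEK293T (GripTite) cells in 2% charcoal-stripped FBS medium were preincubated 6 hr at 37C, dosed with compound, then stimulated with 1 nM E2 (final) for 16 hr; beta-lactamase reporter read by B/G FRET fluorescence after 2 hr substrate loading.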

[4] = qHTS assay to identify small molecule agonists of the androgen receptor (AR) signaling pathway in the presence of an antagonist - cell viability counter screen (AID 1259379);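 note: MDA-kb2 human breast cancer cells carrying an MMTV luciferase reporter; series mostly up to about 92 µM; nearly all actives have a fitted effect of over 25% in size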
Method in brief: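 Seed MDA-kb2 at 3,000 cells/well; incubate 5 hr, 37C, 0% CO2. Add nilutamide to 3.0uM final, then pin compounds at 15 concentrations. Incubate 16 hr. Add CellTiter-Fluor at 15 hr, read fluorescence after 1 hr.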

[5] = qHTS assay to identify small molecule agonists of the estrogen receptor beta (ER-beta) signaling pathway - cell viability counter screen (AID 1259380); note: nearly all actives have a fitted effect of over 30% in size; note: potency is the fitted concentration of half-maximal effect
Method in brief: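 CellTiter-Glo read, 30 min RT, same wells as bla assay; cells ER-beta-UAS-bla HEK293T; 16 hr compound, 37C; medium 2% charcoal-stripped FBS.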

[6] = qHTS assay to identify small molecule antagonists of the estrogen receptor beta (ER-beta) signaling pathway - cell viability counter screen (AID 1259382); note: series mostly up to about 92 µM; nearly all actives have a fitted effect of over 55% in size
Method in brief: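 In this multiplexed counter screen, cells were seeded at 2,000 per well in medium with 2% charcoal-stripped FBS and incubated 6 hr before compound and 1nM final E2 were added. Sixteen hours later, ATP-based luminescence reported viability.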

[7] = qHTS assay to identify small molecule agonists or antagonists of the thyroid stimulating hormone receptor (TSHR) signaling pathway - wild type cell line counter screen (AID 1259384; calls by dose curve)
Method in brief: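 Wild-type HEK293 cells were plated 18 h at 37 C/5% CO2, pin-dosed with compound plus Ro20-1724 medium, held 30 min at room temperature, then given cAMP-d2 and anti-cAMP-cryptate; fluorescence was read after 1 h. Fifteen concentrations, triplicate.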

[8] = target: Thyrotropin receptor (Homo sapiens) (UniProt P16473); test: qHTS assay to identify small molecule antagonists of the thyroid stimulating hormone receptor (TSHR) signaling pathway (AID 1259385; calls by dose curve; note: nearly all actives have a fitted effect of over 20% in size)
Method in brief: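 TSHR-HEK293 cells were plated and held 18 h at 37C/5% CO2, then given compound plus Ro20-1724 and stimulated with TSH at 1.5 ng/mL final. After 30 min at room temperature, cAMP was detected with cAMP-d2/anti-cAMP-cryptate (1 h) by fluorescence.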

[9] = target: Androgen receptor (Homo sapiens) (UniProt P10275); test: qHTS assay to identify small molecule agonists of the androgen receptor (AR) signaling pathway in the presence of an antagonist (AID 1259381; calls by dose curve; note: nearly all actives have a fitted effect of over 15% in size)
Method in brief: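 Test compounds at 15 concentrations were incubated for 16hr with MDA-kb2 reporter cells in presence of 3.0uM nilutamide (final). Signal: ONE-Glo luciferase luminescence.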

[10] = target: Estrogen receptor (Homo sapiens) (UniProt P03372); test: qHTS assay to identify small molecule agonists of the estrogen receptor alpha (ER-alpha) signaling pathway in the presence of an antagonist (AID 1259383; calls by dose curve; note: top concentration of the series differs between compounds; nearly all actives have a fitted effect of over 15% in size)
Method in brief: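 Stably transfected VM7Luc4E2 reporter cells, kept 5 days in charcoal-stripped serum, received ICI-182,780 at 10.0nM final before compound addition. Following 22hr incubation at 37C and 5% CO2, luciferase signal was read by luminescence.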

Measured: Potency

Chain of Thyrotropin receptor (Homo sapiens) (P16473 whole entry, looked up): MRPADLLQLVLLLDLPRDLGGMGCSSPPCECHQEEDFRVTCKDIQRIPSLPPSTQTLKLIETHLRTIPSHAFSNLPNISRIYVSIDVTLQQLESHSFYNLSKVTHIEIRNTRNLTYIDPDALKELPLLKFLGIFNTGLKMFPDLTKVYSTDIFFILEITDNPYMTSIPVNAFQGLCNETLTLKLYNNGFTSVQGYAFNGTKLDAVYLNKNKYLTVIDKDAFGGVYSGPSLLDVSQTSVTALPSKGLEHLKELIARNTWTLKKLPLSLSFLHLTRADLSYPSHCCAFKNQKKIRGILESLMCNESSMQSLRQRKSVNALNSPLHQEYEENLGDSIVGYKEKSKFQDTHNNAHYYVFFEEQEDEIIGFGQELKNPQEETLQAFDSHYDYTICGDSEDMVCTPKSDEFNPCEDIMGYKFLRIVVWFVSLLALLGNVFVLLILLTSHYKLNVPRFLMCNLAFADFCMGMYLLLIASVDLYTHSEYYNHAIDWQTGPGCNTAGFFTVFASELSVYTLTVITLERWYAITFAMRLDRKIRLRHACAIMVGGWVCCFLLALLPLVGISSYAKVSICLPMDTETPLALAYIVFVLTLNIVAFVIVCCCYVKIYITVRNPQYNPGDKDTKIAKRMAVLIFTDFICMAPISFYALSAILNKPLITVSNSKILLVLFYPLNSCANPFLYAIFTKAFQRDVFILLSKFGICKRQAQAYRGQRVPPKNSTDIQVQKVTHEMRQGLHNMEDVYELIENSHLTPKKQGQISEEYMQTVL
Chain of Estrogen receptor (Homo sapiens) (P03372 whole entry, looked up): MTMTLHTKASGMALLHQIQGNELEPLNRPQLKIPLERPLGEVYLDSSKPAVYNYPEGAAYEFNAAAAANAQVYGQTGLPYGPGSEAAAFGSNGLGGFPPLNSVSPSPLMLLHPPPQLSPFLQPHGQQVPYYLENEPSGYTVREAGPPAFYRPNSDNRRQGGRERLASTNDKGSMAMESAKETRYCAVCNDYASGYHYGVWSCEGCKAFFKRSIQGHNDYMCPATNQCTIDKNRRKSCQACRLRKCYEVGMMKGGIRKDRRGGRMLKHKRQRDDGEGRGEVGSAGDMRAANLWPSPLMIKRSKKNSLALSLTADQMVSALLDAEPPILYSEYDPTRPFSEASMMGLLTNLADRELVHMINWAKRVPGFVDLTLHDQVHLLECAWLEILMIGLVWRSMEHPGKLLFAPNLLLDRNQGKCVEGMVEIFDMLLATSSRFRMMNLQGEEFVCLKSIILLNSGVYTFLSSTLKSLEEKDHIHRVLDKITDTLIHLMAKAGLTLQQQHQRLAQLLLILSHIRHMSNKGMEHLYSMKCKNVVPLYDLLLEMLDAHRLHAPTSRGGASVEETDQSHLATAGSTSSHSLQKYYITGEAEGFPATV
Chain of Androgen receptor (Homo sapiens) (P10275 whole entry, looked up): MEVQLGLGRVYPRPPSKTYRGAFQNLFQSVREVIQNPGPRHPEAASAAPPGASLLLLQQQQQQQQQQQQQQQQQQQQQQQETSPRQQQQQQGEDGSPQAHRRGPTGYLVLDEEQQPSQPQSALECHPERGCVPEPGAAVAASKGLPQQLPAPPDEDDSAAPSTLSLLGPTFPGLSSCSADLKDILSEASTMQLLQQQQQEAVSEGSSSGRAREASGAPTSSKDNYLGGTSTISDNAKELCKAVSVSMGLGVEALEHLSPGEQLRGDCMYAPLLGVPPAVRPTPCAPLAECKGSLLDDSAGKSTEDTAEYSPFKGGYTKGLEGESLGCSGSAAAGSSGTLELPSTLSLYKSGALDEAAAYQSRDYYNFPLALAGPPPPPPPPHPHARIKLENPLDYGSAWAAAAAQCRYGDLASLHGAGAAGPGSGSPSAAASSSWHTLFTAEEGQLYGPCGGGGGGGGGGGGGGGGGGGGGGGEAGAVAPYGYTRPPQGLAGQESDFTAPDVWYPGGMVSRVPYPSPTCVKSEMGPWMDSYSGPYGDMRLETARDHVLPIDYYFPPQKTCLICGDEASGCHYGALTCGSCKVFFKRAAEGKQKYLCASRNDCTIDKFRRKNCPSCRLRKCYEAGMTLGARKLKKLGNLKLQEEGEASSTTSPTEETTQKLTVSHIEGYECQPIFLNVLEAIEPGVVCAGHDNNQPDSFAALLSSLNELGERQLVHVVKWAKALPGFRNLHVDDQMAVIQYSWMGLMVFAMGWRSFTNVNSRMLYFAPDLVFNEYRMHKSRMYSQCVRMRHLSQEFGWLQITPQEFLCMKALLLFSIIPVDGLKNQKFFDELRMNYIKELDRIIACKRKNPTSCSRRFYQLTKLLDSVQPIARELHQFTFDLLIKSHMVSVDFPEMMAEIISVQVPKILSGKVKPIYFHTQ
Chain of Estrogen receptor beta (Homo sapiens) (Q92731 whole entry, looked up): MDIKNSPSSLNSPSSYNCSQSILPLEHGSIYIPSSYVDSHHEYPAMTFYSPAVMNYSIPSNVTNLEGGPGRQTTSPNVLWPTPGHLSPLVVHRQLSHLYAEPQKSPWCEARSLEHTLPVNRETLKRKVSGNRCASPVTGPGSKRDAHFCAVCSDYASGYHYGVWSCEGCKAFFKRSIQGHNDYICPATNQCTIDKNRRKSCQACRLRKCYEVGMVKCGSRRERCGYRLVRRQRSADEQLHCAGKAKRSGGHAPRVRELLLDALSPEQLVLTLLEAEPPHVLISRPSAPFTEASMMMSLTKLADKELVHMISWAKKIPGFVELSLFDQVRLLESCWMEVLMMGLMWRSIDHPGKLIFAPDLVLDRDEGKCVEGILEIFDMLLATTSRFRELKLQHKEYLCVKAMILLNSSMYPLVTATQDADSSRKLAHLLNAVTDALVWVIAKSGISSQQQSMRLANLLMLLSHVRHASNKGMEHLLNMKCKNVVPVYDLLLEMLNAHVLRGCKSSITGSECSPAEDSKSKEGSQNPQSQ

COC(=O)OC
inactive: [1] | [2] | [3] | [4] | [5] | [6] | [7] | [8]

CC(=O)OCc1ccc2c(c1)OCO2
inactive: [1] | [2] | [3] | [4] | [5] | [6] | [7]

O=[N+]([O-])c1cc(C(F)(F)F)ccc1Cl
inactive: [1] | [2] | [4] | [5] | [9] | [6] | [7] | [8]

OCc1ccc(Cl)cc1Cl
inactive: [1] | [2] | [3] | [4] | [5] | [6]

CCCCCCC(=O)O
inactive: [1] | [2] | [3] | [4] | [5] | [6] | [10] | [7] | [8]

CCCCCC(C)=O
inactive and 27.3 µM (active): [1]
inactive: [2] | [4] | [5] | [6]

O=C1CCCCCCCCCCC1
inactive: [1] | [2] | [3] | [4] | [5] | [6] | [10] | [7] | [8]

O=Cc1ccc(CO)o1
inactive: [1] | [2] | [4] | [5] | [6] | [10] | [7]

CN1CCCC1=O
inactive: [1] | [2] | [4] | [5] | [6] | [10]

OCCOCCOCCOCCOCCO
inactive: [1] | [2] | [3] | [4] | [5] | [6] | [7] | [8]

CC(C)=CCC/C(C)=C/C=O
inactive: [1] | [2] | [3] | [4] | [5] | [6] | [10] | [7]

CCCCC(=O)O
inactive: [1] | [2] | [3] | [4] | [5] | [6] | [10] | [7]

CC(=O)OCCC(C)C
inactive: [1] | [2] | [3] | [4] | [5] | [6]

Cc1ccc([N+](=O)[O-])cc1N
inactive: [1] | [2] | [4] | [5] | [6] | [10] | [7]

CC(COCC(C)OC(=O)c1ccccc1)OC(=O)c1ccccc1 (centres undefined)
inactive: [1] | [2] | [4] | [5] | [6] | [7] | [8]

COc1ccc([C@@H]2CC(=O)c3c(O)cc(O[C@@H]4O[C@H](CO[C@@H]5O[C@@H](C)[C@H](O)[C@@H](O)[C@H]5O)[C@@H](O)[C@H](O)[C@H]4O)cc3O2)cc1OC
inactive: [1] | [2] | [4] | [5] | [6] | [10] | [7] | [8]

C1CCCNCC1
inactive: [1] | [2] | [4] | [5] | [6] | [10] | [7] | [8]

Cc1ccncc1
inactive: [1] | [2] | [4] | [5] | [6] | [10] | [7] | [8]

COc1c2ccoc2cc2oc(=O)ccc12
inactive: [1] | [2] | [4] | [5] | [6] | [10] | [7]

C=C(CC(=O)O)C(=O)O
inactive: [1] | [2] | [4] | [5] | [6] | [7]

CC/C(C)=N/O
inactive: [1] | [2] | [4] | [5] | [6] | [7] | [8]

Nc1nc(N)c2nc(-c3ccccc3)c(N)nc2n1
69.4 µM (active) and inactive: [5]
active: [1] 24.6 µM and 30.6 µM
inactive: [4] | [9] | [6] | [10] | [7] | [8]

NC(=O)c1ncn([C@@H]2O[C@H](CO)[C@@H](O)[C@H]2O)n1
inactive: [1] | [4] | [5] | [6]

CCN(CC)CCNC(=O)c1ccc(N)cc1
inactive: [1] | [2] | [4] | [5] | [6] | [7] | [8]

NCCNCCNCCN
inactive: [1] | [3] | [4] | [5] | [6] | [7]

CC(C)(C)NC[C@H](O)COc1nsnc1N1CCOCC1
inactive: [1] | [4] | [5] | [6]

COc1ccccc1[N+](=O)[O-]
inactive: [1] | [4] | [5] | [6]

CC(C)c1ccc(C(C)C)cc1
inactive: [1] | [2] | [4] | [5] | [6] | [10] | [7] | [8]
